Only some compounds are listed: those with a hit (about 4.5% of all), similar ones and a draw of the others.
BJeLR lethal – kills HRASV12-expressing BJeLR cells; BJeLR (HRASV12) viability, CellTiter-Glo ATP luminescence, 48 h; inhibition, % (test concentration not listed); hit rate 0.17% among 300,000; in the data active = inhibition above about 50%
PrP UTR inh – suppresses PrP 5' UTR mRNA reporter expression | AID 488862 | hit rate 0.35% among 340,000 | cell-based PrP 5' UTR mRNA reporter, plate reader | inhibition, % (no concentration beside the values); in the data active = inhibition above about 52%; also: 0 = median of the neutral control wells
PfHsp40 yeast – compounds rescuing yeast from Plasmodium falciparum HSP40 toxicity | S. cerevisiae expressing PfHsp40, growth rescue, ATP luminescence | growth rescue, % at 12.5 µM | hit rate 0.68% among 340,000 | AID 504582; in the data active = growth rescue above about 28%, passing the limit was not always enough;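 also: yeast W303a lacking pdr1 and pdr3 grown in galactose medium; growth measured after three days at 30 °C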
PrPC surface inh – cell surface PrPC inhibition, primary TR-FRET screen | P04156 | TR-FRET read-out | inhibition, % at 13.8 µM | hit rate 0.43% among 370,000 | AID 720596; in the data active = inhibition above about 24%; also: 0% = median of the test wells and 100% = reference compound wells
GDH-TPI inh – GDH-TPI coupled enzyme inhibition counter-screen; GDH-TPI coupled enzyme counterscreen, NADH absorbance; inhibition, % at 4.8 µM; hit rate 1.2% among 360,000; in the data active = inhibition above about 30%;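 also: 0% = DMSO wells and 100% = wells lacking the enzyme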
Mtb FBA inh – inhibitors of M. tuberculosis fructose-bisphosphate aldolase; P9WQA3; purified M. tuberculosis FBA, fluorescence read-out; inhibition, % at 1 µM; hit rate 2.3% among 360,000; in the data active = inhibition above about 27%;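 also: 0% = vehicle and 100% = reference inhibitor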
Target sequence (P9WQA3 whole entry, looked up): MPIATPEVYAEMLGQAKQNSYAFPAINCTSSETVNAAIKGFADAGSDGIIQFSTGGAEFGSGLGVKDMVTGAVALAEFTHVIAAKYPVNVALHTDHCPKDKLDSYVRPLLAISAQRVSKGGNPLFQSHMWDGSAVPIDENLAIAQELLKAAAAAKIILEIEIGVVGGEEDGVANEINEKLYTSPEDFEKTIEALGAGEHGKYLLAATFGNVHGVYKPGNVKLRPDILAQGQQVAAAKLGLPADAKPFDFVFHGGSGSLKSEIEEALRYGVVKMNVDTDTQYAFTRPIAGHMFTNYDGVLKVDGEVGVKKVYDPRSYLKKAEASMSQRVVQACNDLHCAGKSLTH
Numbers without * were called inactive; ! = repeats disagree.

Results for COc1ccc2c(c1)CCCN2C(=O)C1CCCN(S(=O)(=O)c2ccc(C)c(C)c2)C1 (centres undefined) ?
PrPC surface inh: 9

Results for Cc1cccc(-n2c(N)c(C(=O)NCCN3CCOCC3)c3nc4ccccc4nc32)c1 ?
BJeLR lethal: -5; PrPC surface inh: -10

What do the screens show for `CC(/C=C/C=C/c1ccccc1)=N/NC(=O)C(O)c1ccccc1` (centres undefined)?
BJeLR lethal: -15; PrP UTR inh: -21; PfHsp40 yeast: -2; PrPC surface inh: -4; GDH-TPI inh: 50*; Mtb FBA inh: -3

How did COc1ccc2cc(C(=O)C3CCCN(C(=O)c4cncs4)C3)ccc2c1 (centres undefined) do in these assays?
BJeLR lethal: 5; PrP UTR inh: -9; PfHsp40 yeast: 1; PrPC surface inh: -2; GDH-TPI inh: 8; Mtb FBA inh: 152*

Results for COc1ccc(/C=N/NC(=O)c2ccc3nc[nH]c3c2)c(OC)c1 ?
BJeLR lethal: -3; PrP UTR inh: 7; PfHsp40 yeast: 1; PrPC surface inh: 1; GDH-TPI inh: 35*; Mtb FBA inh: 0

Results for CCOC(=O)c1cccc(NC(=O)CCc2nnc3ccc(N4CCCCC4)nn23)c1 ?
BJeLR lethal: 4; PrP UTR inh: -6; PfHsp40 yeast: -1; PrPC surface inh: 2; GDH-TPI inh: 11; Mtb FBA inh: active

Results for COC(=O)C1=CNC=C(C(=O)OC)C1c1ccccc1Cl ?
PrP UTR inh: -24; PfHsp40 yeast: 1; PrPC surface inh: -5; GDH-TPI inh: 8; Mtb FBA inh: active

How did COc1cc(/C=C/c2nc3ccccc3c(=O)n2-c2cccc(O)c2)ccc1O do in these assays?
BJeLR lethal: 1; PrP UTR inh: -3; PfHsp40 yeast: -1; PrPC surface inh: 0; GDH-TPI inh: 47*; Mtb FBA inh: -4

What do the screens show for `O=C(Nc1nnc([C@@H]2C[C@H](O)[C@@H](CO)O2)s1)Nc1ccc(F)cc1F`?
PrPC surface inh: 8; GDH-TPI inh: 7; Mtb FBA inh: -1

Results for O=[N+]([O-])c1ccc(C=NNc2ccc(S(=O)(=O)O)cc2)cc1 ?
PrP UTR inh: 0; PfHsp40 yeast: 1; PrPC surface inh: -30; GDH-TPI inh: 31*; Mtb FBA inh: -19

How did O=S(=O)(N/N=C\C=C\c1ccccc1)c1ccc(Cl)cc1 do in these assays?
BJeLR lethal: 6; PfHsp40 yeast: 6; PrPC surface inh: -1; GDH-TPI inh: 59*; Mtb FBA inh: 0

What do the screens show for `COc1ccc(-c2cn3cccnc3n2)cc1NC(=O)C(C)Oc1ccccc1` (centres undefined)?
BJeLR lethal: 0; PrP UTR inh: -15; PfHsp40 yeast: 3; PrPC surface inh: -6; GDH-TPI inh: 13; Mtb FBA inh: 122*

What do the screens show for `COC(=O)[C@H](C(C)C)N(Cc1cn(Cc2ccc(C)cc2)nn1)S(=O)(=O)c1ccc(F)cc1Br`?
PrPC surface inh: 2

How did NC(Cc1ccc(O)cc1)C(=O)NN=Cc1ccc(N(CCCl)CCCl)cc1 (centres undefined) do in these assays?
PrP UTR inh: -20; PfHsp40 yeast: -1; PrPC surface inh: 10; GDH-TPI inh: 50*; Mtb FBA inh: 23

How did COC(=O)C1=CO[C@@H](OC2OC(CO)C(O)C(O)C2O)[C@@H]2[C@@H](C)[C@@H](O)C[C@H]12 (some centres undefined) do in these assays?
BJeLR lethal: -14; PrP UTR inh: -3; PfHsp40 yeast: 0; PrPC surface inh: -1; GDH-TPI inh: 2; Mtb FBA inh: 3

What do the screens show for `O=C(CCCc1ccccc1)NC1CC1`?
BJeLR lethal: -15; PrP UTR inh: -19; PfHsp40 yeast: 0; PrPC surface inh: 8; GDH-TPI inh: 12; Mtb FBA inh: 6

How did COc1ccc(/C=C/C(=O)c2ccc([N+](=O)[O-])o2)cc1 do in these assays?
BJeLR lethal: 14; PrP UTR inh: 1; PfHsp40 yeast: 0; PrPC surface inh: 0; GDH-TPI inh: 1; Mtb FBA inh: -1

How did c1ccc(Nc2cccc(Nc3ccccc3)n2)cc1 do in these assays?
BJeLR lethal: -4; PrP UTR inh: -32; PfHsp40 yeast: 54*; PrPC surface inh: -3; GDH-TPI inh: 14; Mtb FBA inh: 5

What do the screens show for `COC(=O)c1ccc(/C=N/Nc2nc(-c3ccccc3)cs2)cc1`?
BJeLR lethal: 0; PrP UTR inh: -22; PfHsp40 yeast: -1; PrPC surface inh: 7; GDH-TPI inh: 26; Mtb FBA inh: 0

Screening results deposited in PubChem by several laboratories.
